Source: PubChem BioAssay (several laboratories)
Rows were chosen to be rich in hits. Some 2.3% of all compounds tested hit in one or more screens of this group.
Mcl1 Bid PPI: Mcl-1/Bid binding inhibitors, primary screen, biochemical, TR-FRET, 1536-well; Induced myeloid leukemia cell differentiation protein Mcl-1 (Homo sapiens), Q07820; TR-FRET Mcl-1/Bid-Dy647 peptide binding; inhibition, % at 21.7 µM; hit rate 0.97% among 220,000; AID 1021, 2008;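 active = compounds that cut the binding signal by more than half at the single screening dose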;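 also: His-tagged Mcl-1 with europium anti-His antibody binding Bid BH3 peptide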
Mcl1 Noxa PPI: Mcl-1/Noxa binding inhibitors, primary screen, biochemical, TR-FRET, 1536-well | AID 1022, 2008 | Induced myeloid leukemia cell differentiation protein Mcl-1 (Homo sapiens), Q07820 | hit rate 1.5% among 220,000 | TR-FRET Mcl-1/Noxa peptide binding, 2 h | inhibition, % at 21.7 µM;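 active = compounds that cut the protein-peptide binding signal by more than 50% relative to plate controls in a single-dose test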;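 also: His-tagged Mcl-1 with rhodamine Noxa BH3 peptide and terbium anti-His antibody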
Mcl-1 Bim block: inhibitors of Bim peptide binding to Mcl-1, primary screen, biochemical, bead-based flow cytometry, multiplex. AID 1009, 2008. hit rate 0.1% among 190,000. Induced myeloid leukemia cell differentiation protein Mcl-1 (Homo sapiens), Q07820. inhibition, % at 10 µM. Bim peptide-Mcl-1 binding; in the data active = inhibition above about 40%
GLD-1 RNA inh: GLD-1/TGE RNA complex disruptors, primary screen, biochemical, fluorescence polarization; purified GLD-1 + fluorescein TGE RNA; Female germline-specific tumor suppressor gld-1 (Caenorhabditis elegans), Q17339; hit rate 0.44% among 320,000; inhibition, % at 5.96 µM; AID 2280, 2010;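 active = percent inhibition above a per-plate cutoff, the plate mean of test compounds plus 3 SD, cut at about 30% in these data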
Target sequence (Q17339 whole entry, looked up): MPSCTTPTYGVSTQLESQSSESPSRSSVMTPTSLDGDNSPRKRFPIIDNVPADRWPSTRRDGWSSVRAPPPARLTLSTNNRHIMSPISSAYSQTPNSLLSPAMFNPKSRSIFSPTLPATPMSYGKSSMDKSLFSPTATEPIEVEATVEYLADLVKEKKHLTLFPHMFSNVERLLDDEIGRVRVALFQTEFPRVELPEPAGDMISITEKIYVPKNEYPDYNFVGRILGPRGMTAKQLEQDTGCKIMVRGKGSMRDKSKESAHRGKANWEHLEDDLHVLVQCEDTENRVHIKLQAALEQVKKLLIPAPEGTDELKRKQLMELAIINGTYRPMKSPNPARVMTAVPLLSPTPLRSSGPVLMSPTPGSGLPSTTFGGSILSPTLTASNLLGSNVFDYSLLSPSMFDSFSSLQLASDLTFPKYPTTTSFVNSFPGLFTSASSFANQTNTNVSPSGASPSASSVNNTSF
MCL1 BIM primary: inhibitors of MCL1 binding to BIM-BH3, primary screen, biochemical, fluorescence polarization; Induced myeloid leukemia cell differentiation protein Mcl-1 (Homo sapiens), Q07820; GST-MCL1 / FITC-Bim-BH3 fluorescence polarization; inhibition, % at 10.9 µM; hit rate 0.68% among 320,000; AID 2057, 2009;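 active = inhibition above the mean inhibition of all tested compounds plus 3 SD, set per campaign, cut at about 40% in these data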;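 also: higher means more loss of mP so more displacement of Bim peptide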
Bcl-xL primary: inhibitors of human Bcl-xL, primary screen, biochemical, fluorescence polarization, HTS | hit rate 0.7% among 320,000 | GST-Bcl-xL / FITC-Bim BH3 peptide fluorescence polarization | inhibition, % at 10.9 µM;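 active = inhibition above the mean of all tested compounds plus 3 SD, cutoff set per campaign, cut at about 30% in these data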;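 also: inhibitors lower millipolarization by displacing the labeled peptide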
Of the large screens only hits and unclear results are named; the others gave an inactive call; ! = not active in a repeat.

COCCN(C(=O)CCC(=O)Nc1cc(C)on1)C(C(=O)NC1CCCC1)c1ccc(C(C)C)cc1 (stereo unspecified)	none (no result: Mcl1 Bid PPI, Mcl1 Noxa PPI, Mcl-1 Bim block)
N#CC(C(=O)Nc1cccc(Cl)c1)=C1Nc2ccccc2N1	none
COC(=O)/C=C1\N/C(=N/c2nc(C)c3cc(OC)ccc3n2)NC1=O	Bcl-xL primary 47.8 (no result: Mcl1 Bid PPI, Mcl1 Noxa PPI, Mcl-1 Bim block)
Cc1ccc(S(=O)(=O)Nc2nc3ccccc3nc2NCc2ccco2)cc1	MCL1 BIM primary 43, Bcl-xL primary 40
CN(C(=O)CCNC(=O)N1CC(=O)Nc2ccccc21)C1CCCCC1	none (no result: Mcl1 Bid PPI, Mcl1 Noxa PPI, Mcl-1 Bim block)
Cc1occc1C(=O)NNC(=S)NCc1ccc(Cl)cc1	none
CCOC(=O)c1cc(C#N)c(SCC(N)=O)[nH]c1=O	Bcl-xL primary 38 (no result: Mcl-1 Bim block)
COc1ccc(NC(=O)c2ccco2)cc1NC(=O)c1c(OC)cccc1OC	none (no result: Mcl1 Bid PPI, Mcl1 Noxa PPI, Mcl-1 Bim block)
Cc1ccc(-n2c(=O)c3cc4c(=O)n(-c5ccc(C)c(C)c5)c(=O)c4c(C(=O)c4ccc(C(=O)O)cc4)c3c2=O)cc1C	Mcl1 Bid PPI 102, Mcl1 Noxa PPI 95 (no result: Mcl-1 Bim block)
Cn1c(=O)c(C(=O)COC(=O)c2cc(-c3ccco3)nc3ccccc23)c(N)n(CC2CC2)c1=O	Mcl1 Noxa PPI 95.2, MCL1 BIM primary 43.5
O=C(Cc1csc(N2CCOCC2)n1)N/N=C/c1ccc(O)c(O)c1O	Mcl1 Noxa PPI 84.8 (no result: GLD-1 RNA inh, MCL1 BIM primary, Bcl-xL primary)
CCSc1ccc([C@@H]2[C@H]3C(=O)N(CC)C(=O)[C@H]3[C@]3(C(=O)OC)CCCCN23)cc1OC	none (no result: Mcl1 Bid PPI, Mcl1 Noxa PPI, Mcl-1 Bim block, MCL1 BIM primary, Bcl-xL primary)
C#CCOCCOCCOCCNc1nc(N2CCN(C(=O)[C@H]([C@@H](C)CC)n3cc([C@@H](N)Cc4ccc(O)cc4)nn3)CC2)nc(N2CCN(C(=O)[C@H](Cc3cc4ccccc4[nH]3)n3cc([C@@H](N)C(C)CC)nn3)CC2)n1 (stereo partly specified)	none
Cc1nnc(NS(=O)(=O)c2ccc(Br)cc2)s1	none (no result: Mcl1 Bid PPI, Mcl1 Noxa PPI, Mcl-1 Bim block)
Cc1occc1C(=O)NNC(=S)NCc1ccccc1	Mcl-1 Bim block 60
O=C(N/N=C/c1ccc(O)cc1O)c1ccc(CN2C(=O)c3cccc4cccc2c34)cc1	Mcl1 Noxa PPI 78
COC(C(=O)Nc1ccnn1C1CCN(Cc2ccccn2)CC1)c1ccccc1 (stereo unspecified)	none (no result: Mcl1 Bid PPI, Mcl1 Noxa PPI, Mcl-1 Bim block)
COc1cc(C2C(C#N)=C(N)OC3=C2C(=O)CCC3)c([N+](=O)[O-])cc1OC (stereo unspecified)	Mcl1 Noxa PPI 97, GLD-1 RNA inh 98, MCL1 BIM primary 194, Bcl-xL primary 156
CCc1ccc(C(=O)COC(=O)c2ccccc2OC)cc1	none (no result: Mcl1 Bid PPI, Mcl1 Noxa PPI, Mcl-1 Bim block)
COc1cc(/C=N/n2c(COc3ccccc3)n[nH]c2=S)cc(Br)c1O	none (no result: Mcl1 Bid PPI, Mcl1 Noxa PPI, Mcl-1 Bim block)
O=c1[nH]c2cc3c(cc2cc1CN(Cc1cccnc1)Cc1nnnn1Cc1ccco1)OCCO3	MCL1 BIM primary 44, Bcl-xL primary 34
O=C(O)c1ccccc1NS(=O)(=O)c1ccc(NNC(=S)Nc2ccc(OC(F)F)cc2)c([N+](=O)[O-])c1	Mcl1 Bid PPI 95, Mcl1 Noxa PPI 112 (no result: GLD-1 RNA inh, MCL1 BIM primary, Bcl-xL primary)
COc1ccccc1OC(C)C(=O)N(Cc1ccco1)C1CCS(=O)(=O)C1 (stereo unspecified)	none (no result: Mcl1 Bid PPI, Mcl1 Noxa PPI, Mcl-1 Bim block)
CC(=O)Nc1nc2n(n1)C(c1ccc(Cl)cc1)C=C(C)N2 (stereo unspecified)	none
COc1cc2nc(N3CCN(C(=O)OCc4ccccc4)[C@H](C(=O)NC(C)(C)C)C3)nc(N)c2cc1OC	none (no result: Mcl1 Bid PPI, Mcl1 Noxa PPI, Mcl-1 Bim block)
CCOC(=O)c1sc(Nc2nc3cc4c(cc3s2)OCO4)cc1C	Mcl1 Noxa PPI 65 (no result: Mcl-1 Bim block)
CC1=C(C#N)C(=O)NC(=O)/C1=C/c1ccc(-c2ccc(S(N)(=O)=O)cc2)o1	Mcl1 Noxa PPI 87
CC1(OC(=O)c2cnc3ccccc3n2)C(=O)C=C2C=C(c3ccc(C#N)cc3)OC=C2C1=O (stereo unspecified)	GLD-1 RNA inh 47.3 (no result: Mcl1 Bid PPI, Mcl1 Noxa PPI, Mcl-1 Bim block)
CCOC(=O)c1sc(NC(=O)CCN2CCN(CC)CC2)c(C(=O)OCC)c1C	none
Cc1ccc(N2C(=O)C3C(C2=O)C(C(=O)c2ccc(Cl)cc2)N2CCCC32)cc1 (stereo unspecified)	GLD-1 RNA inh 46, MCL1 BIM primary 72, Bcl-xL primary 73
Cn1c(=O)c(C(=O)COC(=O)c2cc(C3CC3)nc3ccccc23)c(N)n(Cc2ccccc2)c1=O	none
O=c1[nH]c2cc3c(cc2cc1CN(CCCO)Cc1nnnn1Cc1ccc(F)cc1)OCO3	Bcl-xL primary 33
CN(C)c1ccc(NS(=O)(=O)c2cc(Cl)ccc2Cl)cc1	Mcl1 Noxa PPI 69
COc1ccc(C2C(C#N)=C(C)NC3=C2S(=O)(=O)c2ccccc23)cc1 (stereo unspecified)	Mcl-1 Bim block 48.0
CCOC(=O)Nc1ccc2c(c1)N(C(=O)OCCN(C)C)c1ccccc1CC2	Mcl1 Bid PPI 75.8!
Cc1cc(C)n(Cc2cccc(F)c2)c(=O)c1C#N	Mcl1 Bid PPI 96.5
